Experiment [1] addresses T1, Serine/threonine-protein kinase TBK1 (Homo sapiens) (UniProt Q9UHD2).
T1 sequence (whole entry): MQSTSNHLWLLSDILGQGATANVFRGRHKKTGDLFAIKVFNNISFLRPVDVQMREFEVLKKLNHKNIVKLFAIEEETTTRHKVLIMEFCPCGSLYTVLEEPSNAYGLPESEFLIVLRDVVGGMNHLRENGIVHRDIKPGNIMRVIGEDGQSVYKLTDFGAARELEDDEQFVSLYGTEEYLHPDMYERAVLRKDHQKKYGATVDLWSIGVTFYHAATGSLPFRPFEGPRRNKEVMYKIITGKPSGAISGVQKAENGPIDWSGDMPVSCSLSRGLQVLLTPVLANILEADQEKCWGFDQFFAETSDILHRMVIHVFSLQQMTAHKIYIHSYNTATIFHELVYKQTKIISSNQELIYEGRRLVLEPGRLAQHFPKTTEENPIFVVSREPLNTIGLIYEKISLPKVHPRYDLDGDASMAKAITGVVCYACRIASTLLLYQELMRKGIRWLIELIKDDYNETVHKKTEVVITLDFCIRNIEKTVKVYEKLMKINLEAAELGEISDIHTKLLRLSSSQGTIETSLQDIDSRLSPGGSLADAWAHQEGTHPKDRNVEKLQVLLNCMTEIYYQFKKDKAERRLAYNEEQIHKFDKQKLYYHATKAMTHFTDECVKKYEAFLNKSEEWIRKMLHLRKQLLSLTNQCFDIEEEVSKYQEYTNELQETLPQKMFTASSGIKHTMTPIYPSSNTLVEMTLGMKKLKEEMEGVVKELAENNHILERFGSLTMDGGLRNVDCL
Conditions: at 1 µM.

The target in experiment [2] is T2, Testis-specific serine/threonine-protein kinase 1 (Homo sapiens) (UniProt Q9BXA7).
T2 sequence (whole entry): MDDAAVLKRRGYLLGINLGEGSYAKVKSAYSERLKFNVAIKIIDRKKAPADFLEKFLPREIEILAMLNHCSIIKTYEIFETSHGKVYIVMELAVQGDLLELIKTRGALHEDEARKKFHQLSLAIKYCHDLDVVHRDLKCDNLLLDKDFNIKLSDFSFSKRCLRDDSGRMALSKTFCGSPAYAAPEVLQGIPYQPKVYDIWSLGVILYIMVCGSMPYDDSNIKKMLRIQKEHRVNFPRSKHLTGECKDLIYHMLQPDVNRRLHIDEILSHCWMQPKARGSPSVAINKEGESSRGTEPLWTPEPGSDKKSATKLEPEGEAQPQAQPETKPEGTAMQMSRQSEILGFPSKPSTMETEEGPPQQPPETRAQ
Conditions: at 0.1 µM.

In experiment [3] the target is T2, Testis-specific serine/threonine-protein kinase 1 (Homo sapiens). Conditions: at 1 µM.
The target in experiment [4] is T3, Testis-specific serine/threonine-protein kinase 2 (Homo sapiens) (UniProt Q96PF2).
T3 sequence (whole entry): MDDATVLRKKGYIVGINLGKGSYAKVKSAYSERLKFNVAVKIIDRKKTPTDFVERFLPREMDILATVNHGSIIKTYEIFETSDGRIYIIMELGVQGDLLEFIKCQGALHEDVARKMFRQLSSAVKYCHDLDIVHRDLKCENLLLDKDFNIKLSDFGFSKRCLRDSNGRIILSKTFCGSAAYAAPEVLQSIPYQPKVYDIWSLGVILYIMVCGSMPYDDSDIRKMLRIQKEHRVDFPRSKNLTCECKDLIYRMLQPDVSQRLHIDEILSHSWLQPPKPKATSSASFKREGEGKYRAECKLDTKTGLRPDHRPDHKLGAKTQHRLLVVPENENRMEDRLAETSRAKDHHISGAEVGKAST
Conditions: at 0.1 µM.

In experiment [5] the target is T3, Testis-specific serine/threonine-protein kinase 2 (Homo sapiens). Conditions: at 1 µM.
For experiment [6], the target named is Casein kinase I isoform alpha (Homo sapiens) (UniProt P48729). Conditions: at 0.1 µM.
For experiment [7] the target is unchanged. Conditions: at 1 µM.
In experiment [8] the target is Casein kinase I isoform gamma-1 (Homo sapiens) (UniProt Q9HCP0). Conditions: at 0.1 µM.
The target is the same in experiment [9]. Conditions: at 1 µM.
For experiment [10], the target named is Casein kinase I isoform gamma-2 (Homo sapiens) (UniProt P78368). Conditions: at 0.1 µM.
Experiment [11] shares this target. Conditions: at 1 µM.
For experiment [12], the target named is Casein kinase I isoform gamma-3 (Homo sapiens) (UniProt Q9Y6M4). Conditions: at 0.1 µM.
Experiment [13] has the same target. Conditions: at 1 µM.
Experiment [14] addresses Cyclin-dependent kinase 1 (Homo sapiens) (UniProt P06493). Conditions: at 0.1 µM.
For experiment [15] the target is unchanged. Conditions: at 1 µM.
The target of experiment [16] is Cyclin-dependent kinase 2 (Homo sapiens) (UniProt P24941). Conditions: at 0.1 µM.
Experiment [17] shares this target. Conditions: at 1 µM.
Experiment [18] shares this target. Conditions: at 0.1 µM. The source holds these as a separate data set.
For experiment [19] the target is unchanged. Conditions: at 1 µM. The source holds these as a separate data set.
Experiment [20] deals with CDK3/Cyclin E (Homo sapiens) (UniProt P24864+Q00526). Conditions: at 0.1 µM.

In ChEMBL document CHEMBL1961873, “Compounds: GSK PKIS; Assays: Nanosyn kinase panel” (2012) one finds inhibition data, which are given here for 7 molecules.

Usually inhibition stands for the change of the read-out against control, counted positive when it falls.

CDK3/Cyclin E (Homo sapiens), sequence (P24864 whole entry, looked up): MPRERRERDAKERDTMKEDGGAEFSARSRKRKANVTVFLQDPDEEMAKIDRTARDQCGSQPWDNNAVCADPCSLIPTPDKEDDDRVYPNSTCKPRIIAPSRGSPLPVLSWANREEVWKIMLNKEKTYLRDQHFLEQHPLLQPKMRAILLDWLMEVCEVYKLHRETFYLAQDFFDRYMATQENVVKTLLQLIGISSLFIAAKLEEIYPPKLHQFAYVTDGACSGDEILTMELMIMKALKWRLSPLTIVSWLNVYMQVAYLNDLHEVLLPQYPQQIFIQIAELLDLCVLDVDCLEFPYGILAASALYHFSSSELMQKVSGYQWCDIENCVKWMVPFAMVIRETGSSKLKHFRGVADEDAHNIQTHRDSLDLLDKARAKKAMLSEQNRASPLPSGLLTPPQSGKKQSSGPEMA
CDK3/Cyclin E (Homo sapiens), sequence (Q00526 whole entry, looked up): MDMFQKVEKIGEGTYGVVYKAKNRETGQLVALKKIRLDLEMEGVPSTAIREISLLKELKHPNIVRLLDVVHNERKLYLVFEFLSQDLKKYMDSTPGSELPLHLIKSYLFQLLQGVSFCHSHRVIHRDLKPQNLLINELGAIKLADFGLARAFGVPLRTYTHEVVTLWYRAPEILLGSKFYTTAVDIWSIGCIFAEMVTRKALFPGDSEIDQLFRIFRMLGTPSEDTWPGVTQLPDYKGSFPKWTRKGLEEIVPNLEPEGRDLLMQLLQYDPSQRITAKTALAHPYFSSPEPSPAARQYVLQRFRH
Casein kinase I isoform gamma-3 (Homo sapiens), sequence (Q9Y6M4 whole entry, looked up, canonical isoform): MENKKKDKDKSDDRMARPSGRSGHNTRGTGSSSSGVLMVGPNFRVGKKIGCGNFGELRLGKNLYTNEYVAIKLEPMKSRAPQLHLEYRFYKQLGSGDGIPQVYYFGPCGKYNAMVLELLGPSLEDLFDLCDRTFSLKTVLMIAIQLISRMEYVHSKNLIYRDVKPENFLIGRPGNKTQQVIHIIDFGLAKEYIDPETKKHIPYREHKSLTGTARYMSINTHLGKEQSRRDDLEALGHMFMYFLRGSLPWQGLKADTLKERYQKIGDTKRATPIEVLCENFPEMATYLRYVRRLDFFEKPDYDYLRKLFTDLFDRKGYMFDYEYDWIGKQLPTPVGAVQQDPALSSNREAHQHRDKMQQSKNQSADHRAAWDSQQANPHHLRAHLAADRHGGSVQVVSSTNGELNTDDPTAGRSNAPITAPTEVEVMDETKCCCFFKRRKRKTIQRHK
Cyclin-dependent kinase 1 (Homo sapiens), sequence (P06493 whole entry, looked up): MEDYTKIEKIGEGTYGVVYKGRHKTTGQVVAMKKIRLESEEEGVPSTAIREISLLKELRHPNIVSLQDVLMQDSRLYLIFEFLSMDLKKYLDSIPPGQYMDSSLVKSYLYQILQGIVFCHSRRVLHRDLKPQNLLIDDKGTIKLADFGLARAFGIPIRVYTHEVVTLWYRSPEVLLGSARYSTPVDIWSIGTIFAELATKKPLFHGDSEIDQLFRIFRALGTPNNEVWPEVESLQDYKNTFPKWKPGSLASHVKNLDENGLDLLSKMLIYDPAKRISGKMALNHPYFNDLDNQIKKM
Casein kinase I isoform gamma-2 (Homo sapiens), sequence (P78368 whole entry, looked up, canonical isoform): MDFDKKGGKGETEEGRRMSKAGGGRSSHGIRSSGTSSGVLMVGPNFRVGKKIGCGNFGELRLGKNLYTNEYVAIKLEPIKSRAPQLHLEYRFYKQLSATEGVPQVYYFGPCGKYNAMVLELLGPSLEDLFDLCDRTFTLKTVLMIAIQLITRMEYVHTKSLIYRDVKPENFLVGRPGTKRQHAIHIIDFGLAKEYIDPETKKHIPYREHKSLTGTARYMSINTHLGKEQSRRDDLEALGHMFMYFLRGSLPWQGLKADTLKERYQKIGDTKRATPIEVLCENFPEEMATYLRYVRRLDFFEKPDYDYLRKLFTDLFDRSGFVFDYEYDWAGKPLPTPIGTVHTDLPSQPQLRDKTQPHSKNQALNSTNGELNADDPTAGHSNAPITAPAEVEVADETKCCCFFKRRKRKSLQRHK
Casein kinase I isoform gamma-1 (Homo sapiens), sequence (Q9HCP0 whole entry, looked up, canonical isoform): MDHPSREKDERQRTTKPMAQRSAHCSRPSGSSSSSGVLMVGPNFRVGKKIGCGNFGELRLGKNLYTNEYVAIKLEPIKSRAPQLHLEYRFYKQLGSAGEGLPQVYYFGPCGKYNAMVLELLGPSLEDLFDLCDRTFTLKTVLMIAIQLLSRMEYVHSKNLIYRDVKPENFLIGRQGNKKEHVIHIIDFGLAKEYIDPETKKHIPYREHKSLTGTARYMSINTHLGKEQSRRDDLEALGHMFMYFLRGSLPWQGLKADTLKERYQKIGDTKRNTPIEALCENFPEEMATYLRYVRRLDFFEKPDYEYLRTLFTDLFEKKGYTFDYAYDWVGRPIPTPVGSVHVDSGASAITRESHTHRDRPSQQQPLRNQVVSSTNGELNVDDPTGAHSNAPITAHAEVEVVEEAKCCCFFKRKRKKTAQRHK
Casein kinase I isoform alpha (Homo sapiens), sequence (P48729 2-337 limits assumed): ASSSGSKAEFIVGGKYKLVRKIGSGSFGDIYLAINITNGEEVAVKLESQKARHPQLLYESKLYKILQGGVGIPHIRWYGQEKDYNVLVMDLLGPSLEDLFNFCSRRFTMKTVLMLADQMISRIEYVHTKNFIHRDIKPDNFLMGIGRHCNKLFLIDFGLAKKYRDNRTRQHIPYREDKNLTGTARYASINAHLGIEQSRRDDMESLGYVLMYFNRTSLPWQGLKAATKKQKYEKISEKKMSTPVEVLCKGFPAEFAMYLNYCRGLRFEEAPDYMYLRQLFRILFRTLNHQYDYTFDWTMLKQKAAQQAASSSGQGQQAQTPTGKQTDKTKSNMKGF

In the case of `CS(=O)(=O)Nc1ccc(N/C=C2\C(=O)Nc3ccccc32)cc1`, the inhibition is 14.2% in experiment [1]; 0.15% in [2]; 2.2% in [3]; -1.89% in experiment [4]; -1.19% in experiment [5]; -2.3% in experiment [6]. Besides, the inhibition is 7.96% in experiment [7]; -1.92% in experiment [8]; 1.81% in experiment [9]; -1.68% in experiment [10]; 2.22% in [11]; 0.3% in experiment [12]. Further, the inhibition in [13] was 3.9%; in experiment [14], 1.78%; in experiment [15], 9.18%; in [16], 1.42%; in experiment [17], 18.1%; in [18], 2.53%. Moreover, the results for the inhibition in experiment [19] and in experiment [20] were 22% and 3.36%, respectively.
Turning to `CCc1cccc(NC(=O)Nc2ccc(Oc3ccc4nc(NC(=O)OC)[nH]c4c3)cc2)c1`, the inhibition worked out at 0.79% in [1]; 1.3% in experiment [2]; 1.11% in [3]; 0.77% in experiment [4]; 1.72% in experiment [5]; 2.12% in [6]. Moreover, the inhibition in experiment [7] came to 0.76%; in [8] it was 1.05%; in experiment [9], 0.85%; in experiment [10], 1.08%; in experiment [11], 0.48%; in experiment [12], 0.13%. Besides, the inhibition in experiment [13] was 2.93%; in experiment [14] it was -1.03%; in [15], 0.5%; in experiment [16], 0.71%; in [17], 1.95%; in experiment [18], 3.03%. The inhibition is -0.35% in [19] and 1.01% in experiment [20].
As for `COc1ccc(-c2coc3ncnc(N)c23)cc1`, the inhibition came out at 7.65% in experiment [1]; 4.08% in [2]; 3.27% in experiment [3]; 1.1% in experiment [4]; 0.95% in experiment [5]; 6.3% in experiment [6]. Also, the inhibition in experiment [7] was 4.04%; in experiment [8], 4.29%; in [9], 4.94%; in experiment [10], 4.25%; in [11] it was 6.12%; in experiment [12], 3.42%. Also, the inhibition in [13] is 5.14%; in [14] it was 1.77%; in [15], 3.58%; in [16], 2.89%; in experiment [17] it was 0.12%; in experiment [18] it was 6.07%. The inhibition is 7.82% in experiment [19] and 4.84% in experiment [20].
`COc1cc2c(cc1Nc1nc(N3CCc4ccccc43)c3cc[nH]c3n1)N(C(=O)CN(C)C)CC2`: the inhibition in [1] was 5.19%; in [2], 10.2%; in [3], 19.2%; in experiment [4], 9.19%; in experiment [5] it was 13.6%; in [6], 6.69%. In addition, the inhibition in experiment [7] was 2.45%; in [8], 1.43%; in experiment [9] it was 3.55%; in experiment [10], 0.72%; in [11] it was 2.57%; in experiment [12] it was 0.55%. Also, the inhibition in experiment [13] is 4.52%; in [14], 0.08%; in experiment [15], 1.02%; in experiment [16], 0.42%; in experiment [17], -1.8%; in [18], 1.6%. For the same molecule, the inhibition in [19] was 1.6%; in [20], 0.81%.
Consider `COc1cccc(-n2ncc3c(N/N=C/c4cccc(F)c4)ncnc32)c1`, for which the inhibition was found to be 5.66% in experiment [1]; 2.14% in [2]; 2.06% in experiment [3]; 0.63% in experiment [4]; 0.82% in experiment [5]; 2.35% in experiment [6]. The inhibition in experiment [7] is 2.18%; in experiment [8], -1.45%; in experiment [9], -0.75%; in experiment [10], -1.9%; in [11], -0.18%; in experiment [12], -1.77%. Also, the inhibition was 0.64% in experiment [13]; 1.44% in experiment [14]; 33% in [15]; 3.77% in experiment [16]; 39.1% in experiment [17]; 0.9% in [18]. For the same molecule, the inhibition amounted to 13% in experiment [19] and 4% in [20].
In the case of `CS(=O)(=O)CCNCc1ccc(-c2ccc3ncnc(Nc4ccc(OCc5ccccc5)c(Cl)c4)c3c2)o1`, the inhibition in experiment [1] is 2.91%; in experiment [2], 2.07%; in [3] it was 1.74%; in experiment [4], -0.14%; in experiment [5] it was 0.89%; in experiment [6], -0.43%. For the same molecule, the inhibition in [7] is 0.15%; in experiment [8], 1.35%; in experiment [9], 0.05%; in [10], -0.08%; in [11], 0.01%; in experiment [12], 0.7%. For the same molecule, the inhibition is -0.59% in [13]; 2.72% in [14]; 3.96% in experiment [15]; 2.6% in [16]; 3.73% in [17]; 3.64% in experiment [18]. Further, the inhibition turned out to be 4.5% in [19] and 0.1% in [20].
Regarding `CCn1c(-c2nonc2N)nc2cncc(C(=O)N3CCNCC3)c21`, the inhibition in [1] came to 5.51%; in experiment [2] it was 4.82%; in experiment [3], 5.83%; in experiment [4] it was 2.4%; in [5], 3.03%; in [6] it was 6.74%. Moreover, the inhibition in experiment [7] came out at 9.8%; in experiment [8] it was 5.02%; in experiment [9], 6.64%; in experiment [10], 4.43%; in experiment [11] it was 4.57%; in [12], 3.46%. Also, the inhibition in experiment [13] was 3.18%; in [14], 2.63%; in experiment [15], 1.24%; in [16] it was 3.94%; in experiment [17], 2.62%; in experiment [18], 3.71%. Besides, the inhibition in experiment [19] was 3.23%; in [20] it was -1.18%.
